# Laboratory results as given in PubChem BioAssay (NCATS).
# Values without a mark were called inactive. Inconclusive results are not listed. Activity calls are given as the source filed them. Unless noted, calls follow the shape of the dose curve; as a rule, active = well fitted curve in either direction with a large enough effect (not every such curve was filed as active); inconclusive = small, poorly fitted or top-dose-only effect, or another doubt; inactive = flat fitted curve, though single readings scatter.
# Tests used:
# [1] = biological target: Lysosomal acid glucosylceramidase (Homo sapiens) (UniProt P04062); assay: Glucocerebrosidase-p2 (AID 348; in the data active = potency below about 10 µM; also: potency is read from the fitted curve at half-maximal effect); conditions: purified GBA, blue fluorogenic substrate, 40 min
# Lysosomal acid glucosylceramidase (Homo sapiens), sequence (P04062 whole entry, looked up): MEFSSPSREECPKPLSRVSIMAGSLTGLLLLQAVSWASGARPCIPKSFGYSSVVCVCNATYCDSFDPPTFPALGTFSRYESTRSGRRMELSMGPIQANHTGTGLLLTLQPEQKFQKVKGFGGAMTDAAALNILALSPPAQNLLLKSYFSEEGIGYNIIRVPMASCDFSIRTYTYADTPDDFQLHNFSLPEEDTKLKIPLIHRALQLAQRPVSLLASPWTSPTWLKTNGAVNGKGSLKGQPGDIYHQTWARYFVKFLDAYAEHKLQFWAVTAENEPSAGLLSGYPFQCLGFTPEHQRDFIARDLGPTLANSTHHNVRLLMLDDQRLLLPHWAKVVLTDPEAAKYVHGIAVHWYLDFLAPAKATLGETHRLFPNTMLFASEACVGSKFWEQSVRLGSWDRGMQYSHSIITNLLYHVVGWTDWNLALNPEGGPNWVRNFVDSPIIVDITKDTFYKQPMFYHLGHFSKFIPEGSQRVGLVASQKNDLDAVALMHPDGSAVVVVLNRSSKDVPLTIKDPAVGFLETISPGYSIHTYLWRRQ
# How it was run: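 Compounds titrated from 0.6 nM upwards against 0.2 nM enzyme in pH 5.9 citric acid/KH2PO4, taurocholate, tween-20; blue fluorogenic substrate 80 uM, 40 min room temperature, stopped and read Ex 365/Em 440 for AC50.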
# [2] = AP1 Signaling Pathway (AID 357); conditions: ME-180 AP-1-bla reporter, EGF-induced, beta-lactamase ratio, 5 h; at 7.69 µM (top of the series) unless noted; also: % is scaled to controls: 0 for no effect and ±100 for the full control effect
# How it was run: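 Read-out was the 460nm/530nm emission ratio (excitation 405nm) after CCF4 loading for 2.5 hours at room temperature. Cells carried an AP-1-driven beta-lactamase reporter, were stimulated with EC50 EGF plus compound for 5 hours, and AC50 values came from titrations.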
# [3] = biological target: Cytochrome P450 1A2 (Homo sapiens) (UniProt P05177); assay: p450-cyp1a2 (AID 410; calls by dose curve; also: potency is read from the fitted curve at half-maximal effect;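 as to activity change, negative = inhibition: -100% = full effect of reference inhibitor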); conditions: recombinant CYP1A2, luciferin-ME demethylation, luminescence; series mostly up to 11.4 µM
# Cytochrome P450 1A2 (Homo sapiens), sequence (P05177 whole entry, looked up): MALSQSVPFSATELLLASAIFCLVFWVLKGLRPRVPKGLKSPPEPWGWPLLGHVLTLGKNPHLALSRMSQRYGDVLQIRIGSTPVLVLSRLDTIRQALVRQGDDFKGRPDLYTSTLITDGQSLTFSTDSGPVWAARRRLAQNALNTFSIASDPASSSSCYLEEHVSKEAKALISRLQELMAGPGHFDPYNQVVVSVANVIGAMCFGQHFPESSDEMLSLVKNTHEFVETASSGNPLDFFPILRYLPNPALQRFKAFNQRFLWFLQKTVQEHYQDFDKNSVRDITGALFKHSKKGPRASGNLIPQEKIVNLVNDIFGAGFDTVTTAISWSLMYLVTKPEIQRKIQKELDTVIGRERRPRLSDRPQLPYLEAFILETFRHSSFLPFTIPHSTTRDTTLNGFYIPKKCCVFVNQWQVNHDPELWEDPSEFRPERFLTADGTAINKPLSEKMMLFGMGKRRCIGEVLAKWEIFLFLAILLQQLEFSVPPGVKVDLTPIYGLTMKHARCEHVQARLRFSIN
# How it was run: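 Inhibition was calculated relative to 57 uM furafylline (full inhibition). The reaction used human CYP1A2 at 20nM with Luciferin-ME at its Km, 100uM, driven by an NADPH-regenerating system for 60 min at room temperature.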
# [4] = NFAT Signaling Pathway (AID 444); conditions: Jurkat NFAT-bla M1, carbachol, beta-lactamase ratio, 5 h; at 7.69 µM (top of the series) unless noted;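 also: carbachol stimulus at about its EC50 of 1 µM final; % is scaled to controls: 0 for no effect and ±100 for the full control effect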
# How it was run: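 Jurkat cells with NFAT-driven β-lactamase reporter and co-expressed M1 receptor, stimulated with carbachol (final 1 uM, ~EC50), compound titration, 5 h at 37 °C. CCF4 loaded 1 h at RT; 460/530 nm ratio gave %activity and AC50.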
# [5] = Stat Signaling Pathway (AID 446); conditions: ME-180 SIE beta-lactamase reporter, IL-6 stimulated, 5 h; at 7.69 µM (top of the series) unless noted;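 also: ME-180 cervical cancer cells given 40 pM IL-6 alongside compound; SIE-controlled beta-lactamase reporter measured as 460/530 nm FRET emission ratio; % is scaled to controls: 0 for no effect and ±100 for the full control effect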
# How it was run: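 Reporter line: ME-180 cervical carcinoma, SIE-beta-lactamase. Treatment: compound with 40 pM IL-6, 5 hrs, 37 C, in low-serum OPTI-MEM with 10 mM HEPES pH 7.3. Detection: 460/530 nm fluorescence.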
# [6] = biological target: Glucocorticoid receptor (Homo sapiens) (UniProt P04150); assay: GR-GFP Redistribution (AID 450;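 active = compounds whose dose series gives a full or clear partial fitted curve of increased nuclear translocation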; also: potency is read from the fitted curve at half-maximal effect); conditions: U2OS GR-GFP nuclear translocation, laser cytometry, 2 h
# Glucocorticoid receptor (Homo sapiens), sequence (P04150 whole entry, looked up, the tested form may be a part): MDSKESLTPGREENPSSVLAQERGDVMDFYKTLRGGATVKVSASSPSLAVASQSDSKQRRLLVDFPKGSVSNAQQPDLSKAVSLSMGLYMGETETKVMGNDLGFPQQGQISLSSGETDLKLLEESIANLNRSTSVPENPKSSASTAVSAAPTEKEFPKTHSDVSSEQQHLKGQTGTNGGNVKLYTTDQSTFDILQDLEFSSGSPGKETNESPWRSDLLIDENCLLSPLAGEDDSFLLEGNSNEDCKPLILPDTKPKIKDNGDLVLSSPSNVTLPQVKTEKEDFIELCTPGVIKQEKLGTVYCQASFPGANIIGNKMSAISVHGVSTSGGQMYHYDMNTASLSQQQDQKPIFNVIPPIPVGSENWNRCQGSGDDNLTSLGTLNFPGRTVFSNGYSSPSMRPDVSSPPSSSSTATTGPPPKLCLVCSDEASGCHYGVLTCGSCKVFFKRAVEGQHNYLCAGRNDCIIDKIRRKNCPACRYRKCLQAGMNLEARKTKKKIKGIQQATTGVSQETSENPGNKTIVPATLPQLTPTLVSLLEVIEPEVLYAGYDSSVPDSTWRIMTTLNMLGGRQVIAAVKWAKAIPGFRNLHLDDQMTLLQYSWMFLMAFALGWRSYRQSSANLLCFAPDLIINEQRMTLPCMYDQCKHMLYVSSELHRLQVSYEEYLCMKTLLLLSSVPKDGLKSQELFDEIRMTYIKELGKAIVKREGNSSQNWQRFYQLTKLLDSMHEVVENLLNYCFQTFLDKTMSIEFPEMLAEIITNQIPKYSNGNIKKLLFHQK
# [7] = biological target: Glucocorticoid receptor (Homo sapiens) (UniProt P04150); assay: GR-EFC Redistribution (AID 451; calls by dose curve; also: potency is read from the fitted curve at half-maximal effect); conditions: CHO-K1 GR-EFC translocation, beta-gal luminescence, 2 h
# How it was run: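 CHO-K1 cells expressing nuclear EA and GR-ED fragments of b-gal; compounds titrated up to 46 uM final, 2 h at 37 C. GR nuclear translocation read as complemented b-gal luminescence after 1 h RT detection.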
# [8] = biological target: 3',5'-cyclic-AMP phosphodiesterase 4B (Homo sapiens) (UniProt Q07343); assay: qHTS Assay for Inhibitors of PDE-IV (AID 607; active = well fitted activation curve with a large enough effect in the main read-out, with a control signal flat, not every such curve was filed as active; also: % of control where 0% means no effect); conditions: HEK293 ACTOne CNG channel cells, membrane potential fluorescence; series mostly up to 22.9 µM
# 3',5'-cyclic-AMP phosphodiesterase 4B (Homo sapiens), sequence (Q07343 whole entry, looked up): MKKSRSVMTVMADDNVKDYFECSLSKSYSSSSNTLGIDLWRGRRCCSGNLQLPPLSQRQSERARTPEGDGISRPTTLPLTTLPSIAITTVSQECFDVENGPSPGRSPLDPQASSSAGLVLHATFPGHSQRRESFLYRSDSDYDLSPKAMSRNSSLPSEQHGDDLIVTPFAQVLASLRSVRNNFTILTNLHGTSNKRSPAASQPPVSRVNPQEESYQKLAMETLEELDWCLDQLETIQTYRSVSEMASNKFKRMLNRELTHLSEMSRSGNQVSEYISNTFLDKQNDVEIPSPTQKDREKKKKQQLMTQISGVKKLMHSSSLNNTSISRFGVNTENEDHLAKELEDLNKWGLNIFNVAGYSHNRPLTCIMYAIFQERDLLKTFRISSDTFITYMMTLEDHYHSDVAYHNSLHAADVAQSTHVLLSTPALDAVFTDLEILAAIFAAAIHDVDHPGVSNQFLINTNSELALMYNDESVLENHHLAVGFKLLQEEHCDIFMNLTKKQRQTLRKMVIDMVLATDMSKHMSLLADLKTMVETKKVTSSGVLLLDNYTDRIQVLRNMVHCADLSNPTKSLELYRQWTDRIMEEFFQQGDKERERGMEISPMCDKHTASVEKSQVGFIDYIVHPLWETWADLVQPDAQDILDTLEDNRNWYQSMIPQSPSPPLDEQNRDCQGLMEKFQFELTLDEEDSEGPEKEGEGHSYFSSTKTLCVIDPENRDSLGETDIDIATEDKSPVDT
# How it was run: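 Cell-based read-out of cAMP via a modified cyclic nucleotide-gated channel and membrane potential dye (535/590 nm) in HEK293 cells expressing PDE4 endogenously. Compounds tested up to 22.9 uM final; 100 uM RO 20-1724 reference.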
# [9] = biological target: Mitogen-activated protein kinase 10 (Mus musculus) (UniProt Q61831); assay: JNK3 AlphaScreen Assay (AID 530); conditions: JNK3 lysate, c-Jun phosphorylation; series mostly up to 11.4 µM;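 also: kinase came from lysate of stimulated human HepG2 cells; signal reports phosphorylation of biotinylated GST-cJun 1-79 at Ser73 with 10 µM ATP; % is scaled to controls: 0 for no effect and ±100 for the full control effect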
# How it was run: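 qHTS format: compounds tested as titrations against IL-1beta/TNF-alpha-activated HepG2 lysate JNK3 with biotin-GST-cJun substrate and 10 uM ATP at room temperature. Loss of anti-phospho-cJun AlphaScreen signal indicates inhibition.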
# [10] = biological target: Cytochrome P450 3A4 (Homo sapiens) (UniProt P08684); assay: qHTS Assay for Inhibitors and Substrates of Cytochrome P450 3A4 (AID 884; active = well fitted curve in the direction sought with a large enough effect; an effect the other way counts as inactive or inconclusive; also: nearly all actives have a fitted effect of over 50% in size; also: potency is read from the fitted curve at half-maximal effect); conditions: recombinant CYP3A4, Luciferin-PPXE luminescence; series mostly up to 57.1 µM
# Cytochrome P450 3A4 (Homo sapiens), sequence (P08684 whole entry, looked up): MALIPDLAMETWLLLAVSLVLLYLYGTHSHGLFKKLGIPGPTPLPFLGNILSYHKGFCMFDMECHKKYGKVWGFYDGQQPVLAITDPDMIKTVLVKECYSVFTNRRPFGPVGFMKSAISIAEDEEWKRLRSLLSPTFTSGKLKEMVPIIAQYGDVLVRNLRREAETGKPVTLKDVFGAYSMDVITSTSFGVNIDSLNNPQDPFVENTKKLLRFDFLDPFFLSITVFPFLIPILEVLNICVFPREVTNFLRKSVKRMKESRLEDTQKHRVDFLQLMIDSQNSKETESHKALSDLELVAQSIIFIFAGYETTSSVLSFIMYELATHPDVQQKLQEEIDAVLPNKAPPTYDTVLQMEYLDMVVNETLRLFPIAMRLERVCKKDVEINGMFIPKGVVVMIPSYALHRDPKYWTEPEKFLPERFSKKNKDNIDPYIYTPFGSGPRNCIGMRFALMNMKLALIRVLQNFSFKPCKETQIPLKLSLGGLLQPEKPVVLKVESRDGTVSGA
# How it was run: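 20 nM human CYP3A4 with 25 uM Luciferin-PPXE (at KM) in 200 mM KPO4, preincubated 10 min with compound; NADPH regeneration started a 60 min RT reaction. Luciferin detected by luminescence, normalized to 57 uM ketoconazole as full inhibition.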
# [11] = biological target: Cytochrome P450 3A4 (Homo sapiens) (UniProt P08684); assay: qHTS Assay for Activators of Cytochrome P450 3A4 (AID 885; active = well fitted curve in the direction sought with a large enough effect; an effect the other way counts as inactive or inconclusive; also: nearly all actives have a fitted effect of over 65% in size; also: potency is read from the fitted curve at half-maximal effect); conditions: recombinant CYP3A4, Luciferin-PPXE luminescence, 60 min; series mostly up to 11.4 µM
# How it was run: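 Signal was normalized against complete inhibition by 57 uM ketoconazole. The reaction used 20nM CYP3A4 with 25uM Luciferin-PPXE, 10-min compound preincubation and a 60-min NADPH-supported step at RT.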
# [12] = biological target: Cytochrome P450 2D6 (Homo sapiens) (UniProt P10635); assay: qHTS Assay for Inhibitors and Substrates of Cytochrome P450 2D6 (AID 891; active = well fitted curve in the direction sought with a large enough effect; an effect the other way counts as inactive or inconclusive; also: potency is read from the fitted curve at half-maximal effect; nearly all actives have a fitted effect of over 60% in size); conditions: recombinant CYP2D6, luciferin-ME EGE luminescence; series mostly up to 11.4 µM
# Cytochrome P450 2D6 (Homo sapiens), sequence (P10635 whole entry, looked up): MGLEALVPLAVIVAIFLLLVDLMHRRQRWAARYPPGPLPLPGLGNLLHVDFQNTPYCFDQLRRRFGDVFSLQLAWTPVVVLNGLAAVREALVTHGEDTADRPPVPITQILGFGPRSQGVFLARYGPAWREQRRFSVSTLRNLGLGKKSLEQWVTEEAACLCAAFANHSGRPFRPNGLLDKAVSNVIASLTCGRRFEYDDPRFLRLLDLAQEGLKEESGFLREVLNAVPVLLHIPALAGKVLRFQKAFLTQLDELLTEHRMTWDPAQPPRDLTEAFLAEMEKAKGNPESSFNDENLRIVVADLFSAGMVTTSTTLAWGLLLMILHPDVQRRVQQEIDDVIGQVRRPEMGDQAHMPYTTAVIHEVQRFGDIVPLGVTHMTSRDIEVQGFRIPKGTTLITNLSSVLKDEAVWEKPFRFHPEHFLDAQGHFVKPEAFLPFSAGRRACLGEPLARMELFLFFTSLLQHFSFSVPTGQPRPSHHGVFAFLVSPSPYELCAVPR
# How it was run: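 Human CYP2D6 (5 nM) with 30 uM Luciferin-ME EGE (at Km) in 100 mM KPO4, compound preincubated 10 min, then NADPH regeneration system for 60 min at room temperature. Luciferin read by luminescence; normalized to 1.43 uM quinidine.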
# [13] = qHTS Assay for Identification of Small Molecule Agonists for Hypoxia Response Element Signaling Pathway (AID 914; active = well fitted activation curve with a large enough effect in the signal ratio, with a control signal flat, not every such curve was filed as active; the % refers to the signal ratio; also: % of control where 0% means no effect); conditions: ME-180 HRE-bla reporter, beta-lactamase ratio, CoCl2, 17 h; activation: active compounds read high
# How it was run: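 ME-180 cells carrying an HRE-driven beta-lactamase reporter were treated with compounds in a titration series plus an EC50 level of CoCl2 for 17 h at 37 degrees Celsius; CCF4 readout as the 460nm/530nm ratio gave AC50 values.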
# [14] = biological target: Cytochrome P450 2C9 (Homo sapiens) (UniProt P11712); assay: qHTS Assay for Inhibitors and Substrates of Cytochrome P450 2C9 (AID 883; active = well fitted curve in the direction sought with a large enough effect; an effect the other way counts as inactive or inconclusive; also: potency is read from the fitted curve at half-maximal effect; nearly all actives have a fitted effect of over 60% in size); conditions: recombinant CYP2C9, luciferin-H luminescence, 60 min; series mostly up to 11.4 µM
# Cytochrome P450 2C9 (Homo sapiens), sequence (P11712 whole entry, looked up): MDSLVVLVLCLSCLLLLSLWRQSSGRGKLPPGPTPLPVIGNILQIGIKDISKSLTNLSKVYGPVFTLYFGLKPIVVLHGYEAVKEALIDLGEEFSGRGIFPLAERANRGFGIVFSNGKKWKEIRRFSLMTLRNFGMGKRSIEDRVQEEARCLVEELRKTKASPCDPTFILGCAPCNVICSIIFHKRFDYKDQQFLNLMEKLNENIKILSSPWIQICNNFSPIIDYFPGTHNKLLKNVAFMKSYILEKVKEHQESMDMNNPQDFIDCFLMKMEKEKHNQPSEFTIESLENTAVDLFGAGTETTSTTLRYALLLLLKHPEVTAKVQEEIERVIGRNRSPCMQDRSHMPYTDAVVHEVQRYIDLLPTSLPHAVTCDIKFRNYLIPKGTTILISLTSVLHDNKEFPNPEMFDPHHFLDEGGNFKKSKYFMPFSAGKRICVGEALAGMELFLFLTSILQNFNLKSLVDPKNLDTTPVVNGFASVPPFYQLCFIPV
# How it was run: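 Signal: luciferase luminescence reporting luciferin produced by CYP2C9. Conditions: 10nM enzyme, Luciferin-H 100uM at KM, 25mM KPO4, 37C, 60 min NADPH-driven reaction. Reference: 57uM sulphaphenazole as 100% inhibition.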
# [15] = biological target: Cytochrome P450 2C19 (Homo sapiens) (UniProt P33261); assay: qHTS Assay for Inhibitors and Substrates of Cytochrome P450 2C19 (AID 899; active = well fitted curve in the direction sought with a large enough effect; an effect the other way counts as inactive or inconclusive; also: potency is read from the fitted curve at half-maximal effect; nearly all actives have a fitted effect of over 60% in size); conditions: recombinant CYP2C19, luciferin-H EGE luminescence; series mostly up to 11.4 µM
# Cytochrome P450 2C19 (Homo sapiens), sequence (P33261 whole entry, looked up): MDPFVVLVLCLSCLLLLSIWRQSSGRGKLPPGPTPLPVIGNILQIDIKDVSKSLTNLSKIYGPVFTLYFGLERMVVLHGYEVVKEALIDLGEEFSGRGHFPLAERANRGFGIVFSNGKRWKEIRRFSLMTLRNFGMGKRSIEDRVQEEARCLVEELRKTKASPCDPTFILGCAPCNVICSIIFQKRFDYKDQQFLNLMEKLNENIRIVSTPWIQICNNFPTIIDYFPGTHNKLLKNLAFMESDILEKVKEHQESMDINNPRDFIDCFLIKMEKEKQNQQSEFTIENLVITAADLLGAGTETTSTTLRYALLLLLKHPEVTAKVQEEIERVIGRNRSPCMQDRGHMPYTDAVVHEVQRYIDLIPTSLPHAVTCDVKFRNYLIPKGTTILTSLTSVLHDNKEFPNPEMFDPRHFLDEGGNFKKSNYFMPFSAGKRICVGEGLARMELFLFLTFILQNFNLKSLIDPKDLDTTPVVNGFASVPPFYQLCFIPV
# How it was run: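 Signal comes from luciferase acting on luciferin released by CYP2C19-mediated hydroxylation of Luciferin-H EGE, 10uM (KM). Assay mix: 5nM enzyme, 50mM KPO4; 60 min at 37C with NADPH regeneration. Data normalized against 57uM ketoconazole.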
Compound,Potency [1] [µM],"activity change, negative = inhibition [2] [%]",Potency [3],"activity change, negative = inhibition [4] [%]","activity, negative = inhibition [5] [%]",Potency [6] [µM],Potency [7] [µM],Potency [8],Potency [9],"activity change, negative = inhibition [10]",Potency [11],"activity change, negative = inhibition [3]",Potency [12],activation [13] [%],Potency [10],Potency [14],Potency [15]
COc1ccc(/C=C(\C#N)C(N)=O)cc1OC,> 11.4,-5.77,3.16 µM (active),11.6,-2.19,> 46,> 9.22,inactive,,,,,,,,,
O=C1C[C@H]2C(=O)[C@@H]1[C@@H](C(=O)O)[C@H]2C(=O)O,> 11.4,5.27,inactive,7.84,-5.86,> 46,> 9.22,inactive,,,,,,,,,
CC(=O)OCC(=O)[C@]12OC(C)(C)O[C@@H]1C[C@H]1[C@H]3CC=C4C[C@@H](O)CC[C@]4(C)[C@H]3CC[C@]12C,> 11.4,8.77,inactive,-9.45,5.43,> 46,> 9.22,,inactive,69.9% [at 11.4 µM],3.16 µM (active),,,,,,
CC(C)NC1(C(N)=O)CCN(Cc2ccccc2)CC1,> 11.4,0.245,,-10.3,-5.76,> 46,> 9.22,,inactive,,,7.6% [at 2.29 µM],0.631 µM (active),,,,
O=C1CCC(c2ccccc2)=NN1c1nc2ccccc2s1,> 11.4,-11.1,0.398 µM (active),-3.68,-10.7,> 46,> 9.22,inactive,inactive,,,,,-16.7,,,
O=C(O)c1ccc(C(=O)O)c(C(=O)O)c1.[NH-][C@@H]1CCCC[C@@H]1[NH-].[Pt],> 11.4,0.428,inactive,-9.87,-6.09,> 46,> 9.22,inactive,,,,,,,,,
O=C(O)c1c[nH]c2c(ccc3[nH]cc(C(=O)O)c(=O)c32)c1=O,> 11.4,-0.603,5.01 µM (active),8.43,13.7,> 46,> 9.22,inactive,,,,,,,,,
O=C(O)CC12C[C@H]3C[C@@H](CC(O)(C3)C1)C2,> 11.4,9.34,inactive,-2.52,-1.43,> 46,> 9.22,inactive,,,,,,,,,
Oc1c(Br)cc(CN(Cc2cc(Br)c(O)c(Br)c2)C2CCCCC2)cc1Br,> 11.4,11.3,,-14,-10.4,> 46,> 9.22,,inactive,,,-5.7% [at 2.29 µM],2.51 µM (active),,,,
Nc1nc(SCc2ccccc2[N+](=O)[O-])c2[nH]cnc2n1,> 11.4,-3.57,5.01 µM (active),14.4,-8.39,> 46,> 9.22,,inactive,,inactive,,,,3.16 µM (active),,
COc1ccc(CNc2ncnc3ccc(-c4ccccc4C#N)cc23)c(OC)c1,> 11.4,13.2,6.31 µM (active),8.27,-15,> 46,> 46,,inactive,,inactive,,,,,,
COc1ccccc1CCn1c(=O)c(-c2ccccc2)nc2cncnc21,> 11.4,-5.11,1 µM (active),-9.96,-0.776,> 9.22,> 46,,inactive,,inactive,,,,3.98 µM (active),5.01 µM (active),0.631 µM (active)
O=C(O)/C=C\C(=O)Nc1ccccn1,> 11.4,1.01,inactive,11.9,-1.9,> 46,> 9.22,inactive,inactive,,,,,4.82,,,
CN(CC(=O)O)Cc1c[nH]c2ccccc12,> 11.4,-2.9,inactive,-8.48,-5.98,> 46,> 9.22,inactive,,,,,,,,,
COCCn1c(=O)c(-c2cccs2)nc2cnc(Oc3ccc(OC)cc3)nc21,> 11.4,-1.43,2.51 µM (active),15.8,11.7,> 9.22,> 46,inactive,,,inactive,,,,0.794 µM (active),5.01 µM (active),
